Experimental data from PubChem BioAssay (NCI).
About 83,000 compounds went through this panel and 20% of them were active in at least one assay; those are over-represented in the sample as a whole.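 Results are percent growth after 48 hours of single-concentration exposure. 100 means growth as in untreated cells, lower positive values show inhibition; negative values down to -100 show cell death.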 Unmarked numbers belong to inactive results. The source made the active and inactive calls. How the source made its calls: active means growth percent below 10; inactive means the rest.

Test system: MDA-MB-231 breast
Assay: NCI-60 one-dose screen, 48 h (100 = growth as untreated, 0 = no growth, -100 = all killed)
Conditions: 10 µM unless noted

Compound | growth
FC(F)(F)c1cc(-c2nnc3n2N=C(Cl)CS3)cc(C(F)(F)F)c1 | 112%
COc1ccc(/C=C/c2nc3ccccc3c(=O)n2-c2ccc(C#Cc3ccc(C(C)(C)C)cc3)cc2C)c(OC)c1 | 89.5%
Cc1cc(O)c2cc3c(O)c(O)ccc3cc2c1 | 95.2%
COc1ccc(-c2nc3ccccc3n3cccc23)cc1 | 97.9%
CCOC(=O)c1cc(C(=O)OCC)c(C)nc1C | 107%
CN1C(=O)N(C)C2C1NN=c1s/c(=C\c3ccc(Br)cc3)c(=O)n12 (stereo unspecified) | 66.1%
O=C1OCC2=C1C(c1ccccc1)c1cc3c(cc1N2CCO)OCO3 (stereo unspecified) | 52.2%
CCC1N=C(N)N=C(N)N1c1ccc(Cl)cc1 (stereo unspecified) | 99.5%
COc1cc(OC)cc(-c2ccc(-c3ccc(C(=N)N)s3)s2)c1 | -80.5% (active)
Cc1cccc(N=NC(=S)NNc2cccc(C)c2)c1 | 93.5%
CCn1c(Cc2ccccc2Nc2c(Cl)cccc2Cl)nnc1SCC(=O)Nc1cccc(OC)c1 | 61.6%
NC(=S)N1N=C(c2ccc(Cl)cc2)CC1c1cc2ccccc2[nH]c1=O (stereo unspecified) | 109%
CC(C)c1nc2ccccc2n1CC(=O)N/N=C/c1cccc(O)c1 | 93.4%
COc1ccc(Oc2nc(Nc3ccc(N4CCOCC4)cc3)ncc2NC(=O)Nc2cccc(OC)c2)cc1 | 28.8%
Clc1cccc(CNc2c3ccccc3nc3ccccc23)c1 | 29.4%
O=C1OCC2=C1C(c1ccccc1)c1cc3c(cc1N2CCO)CCC3 (stereo unspecified) | 16.4%
